SMN2 splice up = enhancers of SMN2 splice variant expression; HEK293 SMN2-luciferase splicing reporter, luminescence, 30-36 h; Potency, µM (top dose mostly 46.1 µM), for the others: at the top dose activity change, positive = activation, most hits filed as activators; actives 2.8% (n = 210,000); also: % of control where 0% means no effect; nearly all actives have a fitted effect of over 55% in size
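HEK293 cells carry an SMN2 minigene-luciferase reporter in which exon 7 inclusion puts luciferase in frame. Cells were seeded at 2000 cells/well, attached for 10-12 hours, then exposed to compounds for 30-36 hours at 37C before ONE-Glo luminescence.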
FLuc counter = inhibits or activates purified firefly luciferase, miR-21 counter-screen; P08659; purified FLuc, Km substrates, luminescence inhibition; Potency, µM (highest dose often 57.5 µM), for the others: at the highest dose activity change, negative = inhibition, hits mostly inhibitors; actives 6.9% (n = 360,000); AID 588342;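 also: plate controls were vehicle for no effect and reference inhibitor for full effect; nearly all actives have a fitted effect of over 55% in size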
Target sequence (P08659 whole entry, looked up): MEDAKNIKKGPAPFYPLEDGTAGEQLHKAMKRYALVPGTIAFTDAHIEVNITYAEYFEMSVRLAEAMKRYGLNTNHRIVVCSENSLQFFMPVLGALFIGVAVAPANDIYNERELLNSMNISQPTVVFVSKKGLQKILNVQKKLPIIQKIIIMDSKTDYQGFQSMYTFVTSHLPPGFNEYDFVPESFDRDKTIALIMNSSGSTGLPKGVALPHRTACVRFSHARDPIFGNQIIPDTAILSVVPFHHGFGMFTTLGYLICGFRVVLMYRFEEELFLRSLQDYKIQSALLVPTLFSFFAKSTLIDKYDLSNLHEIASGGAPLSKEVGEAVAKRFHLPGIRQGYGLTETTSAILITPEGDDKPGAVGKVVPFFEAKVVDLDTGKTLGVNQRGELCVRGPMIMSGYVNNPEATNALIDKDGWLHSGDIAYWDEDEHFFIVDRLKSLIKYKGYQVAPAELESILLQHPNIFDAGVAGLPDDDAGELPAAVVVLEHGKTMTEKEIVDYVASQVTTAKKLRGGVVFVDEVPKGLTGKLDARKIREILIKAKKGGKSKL
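Biochemical qHTS of compounds, final roughly 60 µM downward over six points, against 10 nM purified firefly luciferase using Km concentrations of substrates (10 uM D-luciferin, 10 uM ATP) in Tris acetate pH 7.5 buffer; luminescence output.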
NPC1 prom act = activates the NPC1 promoter. Potency, µM (highest dose often 9.22 µM), inactives show top-dose activation, usual class: activators. Huh7 NPC1 promoter luciferase reporter, 24 h. actives 2.4% (n = 320,000); also: % of control where 0% means no effect; nearly all actives have a fitted effect of over 60% in size
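In 1536-well qHTS, Huh7 cells harboring an NPC1 promoter–luciferase construct received compound for 24 h; activation was quantified by luminescence following luciferase reagent addition.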
Rab9 promoter act = Rab9 promoter activation | Huh7 Rab9 promoter-luciferase reporter, luminescence, 24 h | Potency, µM (titrated, usually from 9.22 µM), for the others: at the top dose activation, negative = inhibition, actives largely listed as activators | actives 2.8% (n = 320,000); also: % of control where 0% means no effect; nearly all actives have a fitted effect of over 60% in size
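Quantitative HTS format; Huh7 Rab9-luciferase reporter cells (1500/well) receive compound 2 h post-plating, incubate 24 h at 37 °C, then get luciferase reagent for 10 min before luminescence reading.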
ELG1 genotoxic = genotoxicity induction in ELG1-luciferase HEK293T cells; HEK293T ELG1-luciferase reporter, luminescence, 16 h; actives 1.3% (n = 330,000); Potency, µM (top dose mostly 46 µM), inactives show at the top dose activity change, positive = activation, usual class: activators; AID 504466; also: % of control where 0% means no effect; nearly all actives have a fitted effect of over 60% in size
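DMSO vehicle served as control against compound-treated ELG1-luciferase HEK293T cells; exposure lasted 16 hr at 37 °C and 5% CO2, followed by ONE-Glo luminescence detection after 30 min.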
ELG1 repair inh = ELG1-dependent DNA repair inhibition | Potency, µM (doses to about 46.1 µM), for inactives: top-dose activity change, negative = inhibition, actives largely listed as inhibitors | HEK293T ELG1-luciferase reporter, luminescence, 16 h; DNA damage induced by 5-fluorouridine | actives 2.3% (n = 330,000) | AID 504467; also: % is scaled to controls: 0 for no effect and ±100 for the full control effect; nearly all actives have a fitted effect of over 55% in size
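Cells (2,000 per well) received 5-fluorouridine plus test compound or DMSO and were incubated 16 hr at 37 °C, 5% CO2. Luciferase activity was read by luminescence 30 min after ONE-Glo addition; signal suppression marked inhibition of damage-induced ELG1 function.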
* hit, by the source's call; ? = inconclusive; nt = no result shown; [ ] = remark or other dose. This is a sample that favours compounds with a hit; in the whole collection about 9.4% have one here. Calls follow the shape of the dose curve; as a rule, active = well fitted curve in the direction sought with a large enough effect; inconclusive = small, poorly fitted or top-dose-only effect, or another doubt; inactive = no such curve, though single readings can be large; an effect the other way counts as inactive or inconclusive. Potency is read from the fitted curve at half-maximal effect.

SMILES | SMN2 splice up | FLuc counter | NPC1 prom act | Rab9 promoter act | ELG1 genotoxic | ELG1 repair inh
Cc1cccn2c(=O)c3cc(C#N)c(=O)n(-c4nnc(SCc5ccccc5F)s4)c3nc12 | -3% | 4% | nt | nt | nt | nt
CCN(CC)S(=O)(=O)c1cccc(C(=O)Nc2ccccc2C(=O)Nc2ccc(OC)cc2)c1 | nt | 8.5µM* | nt | nt | nt | nt
O=C(Cc1ccc(-n2c(=O)c3ccccc3n(Cc3ccc(F)cc3)c2=O)cc1)NCC1CCCO1 (centres undefined) | 9% | 0% | -1% | -1% | 1% | 10µM*
CCCc1cc(C(=O)O)c2ccccc2n1 | -2% | -1% | 9% | 7% | 6% | 13%
COc1ccccc1C1c2[nH]c3ccccc3c2C[C@H]2C(=O)N(C3CCN(Cc4ccccc4)CC3)CC(=O)N12 (some centres undefined) | nt | 1% | -1% | 0% | -12% | 23µM*
CCS(=O)(=O)NCc1cn2c(C)csc2n1 | 2% | -1% | 5% | -4% | 3% | ?
COc1ccc(OC)c(S(=O)(=O)N2Cc3ccccc3CC2C(=O)Nc2ccc(C(C)=O)cc2)c1 (centres undefined) | 8% | -4% | nt | nt | nt | nt
O=C(Nc1ccccc1Cl)C(Cl)C(=O)c1ccccc1 (centres undefined) | -20% | ? | 20% | 5% | 7% | 7%
CN(C)CCCNc1cc(N2CCN(C3CCCCC3)CC2)c2noc3c2c1C(=O)c1ccccc1-3 | -22% | -3% | nt | nt | nt | nt
CCN(c1ccccc1)S(=O)(=O)c1ccc(Cl)c(NC(=O)Nc2ccc(Cl)cc2C#N)c1 | -12% | ? | -1% | 1% | -3% | -25%
CN(C(=O)COC(=O)c1cc2ccccc2cc1O)C1CCCCC1 | nt | 19µM* | 7% | 1% | 1% | 28%
O=C(C1CCN(S(=O)(=O)Cc2ccccc2)CC1)N1CCN(c2cccc(C(F)(F)F)c2)CC1 | nt | 5% | nt | nt | nt | nt
COc1ccc(-c2noc(CSc3nnc(-c4ccncc4)n3-c3ccc(C)cc3)n2)cc1OC | 6% | -14% | nt | nt | nt | nt
Cc1nn(-c2ccccc2)c(Cl)c1C(=O)N1CCN(c2ncnc3c2cnn3-c2ccccc2)CC1 | -68% | -1% | -6% | -4% | 3% | 7.3µM*
CCOC(=O)c1cc(=O)n2nc(-c3ccc(C)cc3)nc2s1 | 1% | 3µM* | 0% | 2% | 0% | 23%
Cc1ccc(-c2csc(N/N=C/c3ccco3)n2)cc1 | 26% | 9.5µM* | ? | ? | 15% | ?
Cc1ccc2cc3c(N)c(C(=O)N4CCOCC4)sc3nc2c1 | nt | 2.4µM* | 0.32µM* | 4µM* | 1.2µM* | ?
Nn1c(SCc2cn3cc(Cl)ccc3n2)nnc1-c1ccncc1 | 5% | 1% | 2% | 2% | -3% | -1%
c1ccc(-c2nc(N3CCOCC3)c3ccccc3n2)nc1 | 5% | 4% | 2% | 0% | -7% | 16µM*
O=C(CSc1nc(=O)n(Cc2ccccn2)c2c1CCC2)Nc1ccccc1 | nt | 1% | nt | nt | nt | nt
COc1ccc(S(=O)(=O)Nc2cccc(-c3ccc(N4CCOCC4)nn3)c2)cc1F | nt | 6.7µM* | nt | nt | nt | nt
C=CCNc1oc(-c2ccc(Cl)cc2)nc1C#N | nt | nt | nt | nt | -1% | ?
Cc1cc(Cl)c2oc(C(=O)N(C)C3CCOC3)c(C)c2c1 (centres undefined) | nt | 21µM* | ? | 4µM* | ? | ?
CCc1ccc(S(=O)(=O)/N=C2\C=C(NS(=O)(=O)c3ccccc3)C(=O)c3ccccc32)cc1 | nt | 15µM* | 22% | 14% | ? | -30%
O=C(CCCn1c(=O)c2cccn2c2cccnc21)Nc1ccccc1C(F)(F)F | nt | -2% | nt | nt | nt | nt
SMILES | SMN2 splice up | FLuc counter | NPC1 prom act | Rab9 promoter act | ELG1 genotoxic | ELG1 repair inh
CCOC(=O)c1c(NC(=O)CSc2nc3cc(Cl)ccc3c(=O)n2Cc2ccco2)sc(C(=O)N(C)C)c1C | nt | 1% | -6% | -3% | -3% | 3.3µM*
Cc1cnc(C(=O)Nc2cc(F)ccc2C)cn1 | -3% | -18% | 0% | 12% | 4% | 4%
CCOC(=O)c1ccc(NC(=O)CSc2nc3c(c(=O)n2C)SC(C)C3)cc1 (centres undefined) | -37% | -1% | 0% | 0% | 0% | 21µM*
COC(=O)c1ccc(COC(=O)c2ccccn2)cc1 | 22% | -24%[2.3 µM] | 1% | 2% | 0% | 24%
COc1ccc(OC)c(NC(=O)c2nc3ccccc3s2)c1 | 2% | -19% | 11% | 9% | 5% | ?
CC(Oc1ccccc1F)C(=O)N1CCC(c2nc3ccccc3o2)CC1 (centres undefined) | nt | -8% | nt | nt | nt | nt
CCc1ccc(NC(=O)c2sc3nc(C)cc(C)c3c2NC(=O)c2ccccc2OC)cc1 | 20% | 0% | nt | nt | nt | nt
CCCN1C(=O)c2ccc(C(=O)Nc3ccccc3C(=O)O)cc2C1=O | nt | 3.8µM* | ? | 22% | 10% | ?
FCCCOc1ccc(-c2nccc(-c3ccccn3)n2)cc1 | nt | 19µM* | -1% | -1% | ? | ?
C=CCn1c2ccccc2c(=O)c2cc(C#Cc3ccccn3)ccc21 | nt | 7.6µM* | 4µM* | -4% | 3% | ?
C[N+](C)(C)C(C1=CCCC1=O)c1ccccc1 (centres undefined) | -1%[9.22 µM] | nt | nt | nt | nt | nt
CCCCN1C(C)=CC(=C2C(=O)c3ccccc3C2=O)C=C1C | -25% | 1.5µM* | 0.5µM* | 0.4µM* | 0.82µM* | ?
CCCCOC(=O)Nc1ccc(C(N)=O)cc1 | ? | 15µM* | ? | ? | 23µM* | ?
CCN(c1ccccc1)S(=O)(=O)c1ccc(OC)c(NC(=O)Cc2ccc(OC)c(OC)c2)c1 | nt | nt | 1% | -8% | -6% | 18µM*
Cc1ccc(OCCN2C(=O)c3ccccc3C2=O)cc1 | 14% | ? | 12% | 22% | ? | ?
CN(C)/C=N/C(=S)Nc1ccc(Cl)c(Cl)c1 | 13% | 17µM* | 18% | 24% | ? | ?
CC(C)(C)S(=O)(=O)c1nc2ccccc2s1 | 0% | -5% | -4% | -1% | -3% | 16%
Cc1ccnc(NC(=O)c2ccc3c(c2)C(=O)N(CC(C)C)C3=O)c1 | nt | 0% | 8% | 0% | 12% | 7%
COc1ccc(CC(=O)NCCc2csc(-c3ccc(Cl)cc3)n2)cc1 | nt | -6% | nt | nt | nt | nt
C(=N\Nc1nc(Nc2ccccc2)nc(Nc2ccccc2)n1)/c1cccnc1 | 3% | ? | 3% | 4% | -6% | 6.5µM*
O=C(c1cc(-c2ccc3c(c2)OCO3)on1)N1CCN(c2ccc(F)cc2)CC1 | -17% | 15µM* | -2% | 4% | 0% | 11%
O=C(c1cc(-c2ccc3c(c2)OCO3)on1)N1CCOCC1 | 0.5µM* | 1.5µM* | 0.4µM* | 0.63µM* | 0.58µM* | ?
O=C(C1CCC(C(=O)N2CCc3ccccc32)CC1)N1CCc2ccccc21 (centres undefined) | -10% | 2% | -6% | -11% | -8% | -7%

Source: PubChem
